Compounds with a hit are over-represented: about 6.5% of the library has one in this group of screens.
VACV mCherry inh: vaccinia inhibition (mCherry reporter) | Vaccinia virus mCherry reporter infection, fluorescence | Potency, µM (titrated, usually from 36.5 µM), most hits filed as inhibitors | 310,000 tested, 0.63% active | AID 720579; calls by dose curve; tested in A549 cells; also: nearly all actives have a fitted effect of over 35% in size
MARV entry inh: blocks Marburg virus binding to or entry into cells; Marburg virus pseudotyped entry inhibition, cell reporter; Potency, µM (titrated, usually from 37.8 µM), usual class: inhibitors; 300,000 tested, 1.8% active; AID 540276; calls by dose curve; tested in HEK293 cells
FMDV antiviral: antivirals against foot and mouth disease virus; FMDV antiviral cell-based qHTS; Potency, µM (series often up to 57.9 µM), actives largely listed as inhibitors; 410,000 tested, 1.2% active; AID 1159524; calls by dose curve; tested in HEK293T cells; also: read-out not given here; nearly all actives have a fitted effect of over 45% in size
HCMV inh: human cytomegalovirus inhibition. 410,000 tested, 4.5% active. AID 1259415. HFF cells, HCMV-luciferase reporter, 72 h; stronger effect = lower value. activity change, negative = inhibition, % at 57.5 µM; in the data active = activity change below about -60%; inconclusive = no clear call, values can overlap the other calls; inactive = above about -39%
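Steps: HFFs plated, 16 h 37C; compounds added; HCMV-luciferase added to MOI 1 PFU/cell; 72 h 37C; OneGlo reagent, 5 min room temperature; luminescence read, normalized to controls.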
LASV entry inh: Lassa virus entry inhibition; Lassa virus pseudotype entry inhibition, cell reporter; 300,000 tested, 1.2% active; Potency, µM (doses to about 37.9 µM), most hits filed as inhibitors; AID 540256; calls by dose curve; tested in HEK293 cells; also: nearly all actives have a fitted effect of over 50% in size
VACV Venus inh: inhibitors of vaccinia virus (Venus reporter); 330,000 tested, 0.46% active; Potency, µM (doses to about 36.5 µM), actives largely listed as inhibitors; Vaccinia virus Venus reporter expression, fluorescence; calls by dose curve; tested in A549 cells; also: nearly all actives have a fitted effect of over 30% in size
A number is an active result; i = inactive; ? = inconclusive; nt = not tested or not shown; ! = not confirmed by another sample; [ ] = dose if it differs, or a comment.

SMILES | VACV mCherry inh | MARV entry inh | FMDV antiviral | HCMV inh | LASV entry inh | VACV Venus inh
CN(C)c1ccc(C=c2c3cc(O)ccc3n3c2cc(-c2ccccc2)[n+]3C)cc1 | i | ? | i | -101 | ? | i
Cc1ccc(S(=O)(=O)/N=C2\C=C(Nc3cccc(C(=O)O)c3)C(=O)c3ccccc32)cc1 | ? | ? | i | i | ? | i
C=C(Nc1ccc(OC)cc1)C(=O)OC | nt | i | nt | nt | nt | nt
COc1ccc(CCNC(=O)c2ccc(Nc3nc4ccccc4n4nnnc34)cc2)cc1OC | i | ? | ? | -114.1 | i | i
COc1ccccc1/C=N/Nc1cc(C)nc(N2CCOCC2)n1 | nt | nt | i | i | nt | nt
CCCCCCC(=O)N1C/C=C\C(c2ccc(OC)cc2)N(Cc2ccc(F)cc2)C(=O)[C@H]1Cc1ccccc1 (some centres undefined) | i | nt | ? | -93 | nt | ?
CCCC(O)(c1ccccc1)C(CN1CCOCC1)c1ccccc1 (centres undefined) | nt | nt | i | ? | nt | nt
Cc1cccc(C(=O)NC2CCN(C(=O)Nc3ccccc3C)CC2)c1 | i | nt | i | -102.9 | nt | i
CN1/C(=C\C=[N+](C)c2ccccc2)C(C)(C)c2ccccc21 | i | ? | nt | -94.7 | 4.61µM | ?
CCOC(=O)C1=CCN(S(=O)(=O)c2cccc(Cl)c2)C1c1cccc(Br)c1 (centres undefined) | nt | nt | nt | i | nt | nt
Cc1oc(-c2nc3ccccc3n2C)cc1C(=O)c1ccccc1 | i | 11µM | i | i | 2.8µM | i
O=C1CCCC/C=C\C[C@H](CC(=O)N(CCO)Cc2ccccc2)C(=O)N[C@@H](c2ccccc2)CO1 | i | nt | i | -63.1 | nt | i
CN(C)C(=O)CCc1ccc2c3c([nH]c2c1)[C@]1(C)[C@@H](C(=O)N2CCCCC2)C[C@H](CC(=O)NCC24CC5CC(CC(C5)C2)C4)C(=O)N1CC3 | i | i | i | -90 | nt | i
CCSc1ncc(Cl)c(C(=O)Nc2nc3ccc(OC)cc3s2)n1 | i | i | i | i | i | i
Cc1ccc(OCC(=O)c2cc(C)n(-c3ccccc3)c2C)c([N+](=O)[O-])n1 | i | ? | ? | -98.6 | ? | i
COc1ccc(Nc2ncc(C(=O)N3CCN(c4ccc(OC)cc4)CC3)c3ccccc23)cc1 | i | ? | i | i | ? | i
Cc1cc(C)c(CN2CCN(C(=O)Cn3cc(C)c(=O)[nH]c3=O)CC2)c(C)c1 | nt | nt | nt | i | nt | nt
Cc1nn(-c2ccccc2)c(C)c1/C=N/NC(=O)c1cc(C(C)(C)C)[nH]n1 | nt | 4.5µM | i | i | ? | ?
O=C(O)c1cccc(Nc2ccc3nonc3c2[N+](=O)[O-])c1 | nt | nt | i | i | nt | nt
CC(C)n1c(NCCc2ccccc2)nc2c1c(=O)n(C)c(=O)n2C | i | ? | 16µM | -87 | ? | i
CN1CCC2(CC1)Nc1nc(SCc3ccc(Cl)cc3)nn1C1=C2CN(C)CC1 | nt | ? | i | i | 14µM | i
CCN(CC)C(=O)c1ccc(NC(=O)c2cccc(S(=O)(=O)N3CCN(Cc4ccccc4)CC3)c2)cc1 | i | ? | ? | -77.9 | i | ?
CC1(O)C(=O)C2(C)C=CC1C1C(=O)N(c3ccccc3)C(=O)C12 (centres undefined) | nt | nt | nt | i | nt | nt
Cc1cc(=O)c(C(=O)NCCc2ccccn2)c2n1-c1ccccc1SC(c1cccs1)C2 (centres undefined) | i | nt | i | nt | nt | i
CCOC(=O)C1=C(C)NC(C)=C(C(=O)OC)[C@H]1c1cccc([N+](=O)[O-])c1 | i | i | i | nt | nt | i
SMILES | VACV mCherry inh | MARV entry inh | FMDV antiviral | HCMV inh | LASV entry inh | VACV Venus inh
Cc1ccc(S(=O)(=O)N2CCN(C(=O)C3CCN(c4ncnc5sc(C)c(C)c45)CC3)CC2)c(C)c1 | nt | nt | 20µM | -80 | nt | nt
COc1ccc(C(=O)/C=C/c2ccccc2)cc1 | i | nt | i | nt | nt | i
Cc1ccccc1Nc1sc(C(=O)c2ccccc2)c(N)c1C(=O)NCc1ccc(Cl)cc1 | ? | nt | ? | ? | i | ?
CC(C)=CCC1=C(O)c2ccccc2C(=O)C1=O | i | nt | i | nt | nt | i
COc1cc2nc(N3CCN(C)CC3)nc(NC3CC3)c2cc1OC | i | nt | nt | nt | nt | i
CCc1ccc(NC(=O)CN(c2ccc3c(c2)OCO3)S(=O)(=O)c2c(C)noc2C)cc1 | i | nt | ? | -70.8 | nt | i
C=CCN(c1ccccc1)S(=O)(=O)c1cccc(C(=O)Nc2nc3ccccc3[nH]2)c1 | i | ? | 22µM | i | i | i
CC(C)Cc1nc2oc3c(Cl)ncnc3c2c2c1CCC2 | i | ? | i | -96 | ? | i
COc1ccc(/C=N/Nc2ccc(C(=O)O)cc2)cc1Br | i | 3.2µM | 22µM | i | ? | i
O=C(/C=C/c1cccnc1)/C=C/c1cccnc1 | nt | nt | 11.2µM | -97.3 | nt | nt
COc1ccc(Cl)cc1N1CC(c2nc3ccccc3[nH]2)CC1=O (centres undefined) | i | nt | i | -98.9 | nt | i
CCC1CCCCN1CCCNC(=O)c1ccc2c(c1)N(Cc1cccc(Cl)c1)C(=O)c1ccccc1S2(=O)=O (centres undefined) | i | nt | i | -98 | ? | i
CCn1c2c(c3cc(Br)ccc31)CCC/C2=N\O | nt | i | i | -107 | i | nt
COc1cccc(CN2CC(C(=O)NC3CCCCCC3)CCC2=O)c1 (centres undefined) | i | i | i | i | i | i
COc1ccc(C(=O)Nn2c(SCc3cccc([N+](=O)[O-])c3)nc3ccccc3c2=O)cc1 | i | 8.9µM | ? | -70 | 3.3µM | i
COc1ccc(CCNC(=O)c2ccc(CS(=O)(=O)c3ccc(Cl)cc3)o2)cc1OC | nt | 14.6µM | 15.8µM | ? | 25.9µM | nt
COc1ccc2c(c1)c1c(c(=O)n(-c3ccc(OC)c(OC)c3)c(=O)n1Cc1ccc(F)cc1)n2C | i | nt | i | i | i | i
COc1ccc(S(=O)(=O)N2CCN(c3nc(-c4cccs4)nc4ccccc34)CC2)cc1OC | i | nt | nt | nt | nt | i
CC(Oc1ccccc1)C(=O)Nc1nnc(S(=O)(=O)N2CCCCCC2)s1 (centres undefined) | i | nt | i | -69! | i | i
CC(C)Cn1c(=O)c2ccccc2n2c(CCC(=O)Nc3ccc(F)c(F)c3)nnc12 | i | ? | i | i | nt | i
COc1cccc(N2CCN(C(=O)c3oc4ccccc4c3NC(=O)CCc3cc(OC)no3)CC2)c1 | ? | i | i | -61 | i | i
CCC1C(=O)NCCN1Cc1ccc2c(c1)CN(Cc1cc(OC)ccc1OC)CCO2 (centres undefined) | i | nt | i | nt | nt | i
O=C(C#Cc1ccccc1)c1ccc([N+](=O)[O-])cc1 | i | i | 22µM | -88 | ? | i
COc1cccc(C(=O)Nc2ccccc2C(=O)N2CCCC2)c1 | i | i | i | i | i | i
CCC[C@H]1[C@@H](NS(=O)(=O)c2ccc(C)cc2)CC[C@@]23CCCN2C(=O)CCC[C@@H]13 | nt | nt | nt | -103 | nt | nt
O=C(Nc1ccc(-c2nc3cccnc3s2)cc1)c1ccc(Br)o1 | i | nt | i | -91 | nt | i
CCOC(=O)c1c(C)[nH]c(C)c1S(=O)(=O)N(C)CC(=O)Nc1ccc(C)c(N(C)C)c1 | i | nt | i | i | i | i
